According to PubChem BioAssay (NCATS):
Results filed as inconclusive are left out. Calls come from the whole dose curve; as a rule, active = well fitted curve in either direction with a large enough effect (not every such curve was filed as active); inconclusive = small, poorly fitted or top-dose-only effect, or another doubt; inactive = flat fitted curve, though single readings scatter.

target: Mitogen-activated protein kinase 10 (Mus musculus) (UniProt Q61831); assay: JNK3 AlphaScreen Assay (AID 530); conditions: JNK3 lysate, c-Jun phosphorylation; series mostly up to 57.1 µM; activity change, negative = inhibition: at the top concentration;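 note: kinase came from lysate of stimulated human HepG2 cells; signal reports phosphorylation of biotinylated GST-cJun 1-79 at Ser73 with 10 µM ATP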
Summary of the method: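 qHTS titrations with 15 min compound pre-incubation before adding ATP (10 uM final). Read-out: AlphaScreen of Ser73-phosphorylated biotin-GST-cJun using HepG2 lysate JNK3 activated by IL-1β and TNFα.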
% is set by controls: 0 for no effect and ±100 for the full control effect.

Activity change, negative = inhibition, inactive:
CCC[C@@H]1C[C@@]1(CCC)[C@@H](NC(=O)c1ccccc1)c1ccc(C(=O)OC)cc1 20.2%
CC(=O)N1[C@H](C)C=C[C@]1(Cc1ccccc1)C(=O)NCc1cc(F)cc(C(F)(F)F)c1 8.02%
C[C@@H]1C=C[C@](Cc2ccccc2)(C(=O)NCC2CC2)N1C(=O)c1ccccc1 1.03%
COC(=O)c1ccc(C(NC(=O)OCc2ccccc2)/C(I)=C/[C@@H](C)C(=O)NCc2ccc(C)o2)cc1 (some centres undefined) -0.903%
COC(=O)c1ccc(C(NC(=O)OCc2ccccc2)/C(F)=C/[C@@H](C)C(=O)NCc2ccc(-c3ccccc3)cc2)cc1 (some centres undefined) 4.28%
COC(=O)c1ccc(C(/C=C/[C@@H](C)C(=O)N[C@H](C)CO)NC(=O)OCc2ccccc2)cc1 (some centres undefined) 5.29%
COC(=O)c1ccc(C(NC(=O)OCc2ccccc2)/C(F)=C/[C@@H](C)C(=O)NCc2nc3ccccc3s2)cc1 (some centres undefined) -2.14%
COC(=O)c1ccc(C(NC(=O)OCc2ccccc2)/C(=C/[C@@H](C)C(=O)NCc2cc(C)on2)c2cccnc2)cc1 (some centres undefined) -3.99%
COC(=O)[C@@H]1CCCN1C(=O)[C@H]1C[C@@H]1[C@H](NC(=O)OCc1ccccc1)c1ccccc1 1.6%
CC(C)CC1(C(=O)NCC2CC2)C=CCN1C(=O)c1ccccc1 (centres undefined) -17.7%
O=C1C(Cl)=C(NC2CCc3ccccc32)C(=O)c2ncccc21 (centres undefined) -3.49%
CCCCCCN(C(=O)CCCCCN1C(=O)NC(c2ccc(Cl)cc2)C(C(=O)OCc2ccccc2)=C1C)C(C(=O)NCCCC)c1ccc(OCC(=O)OC)c(C(=O)OC)c1 (centres undefined) -5.66%
CC(C)(C)NC(=O)C(c1ccc(I)cc1)N(CCN1CCOCC1)C(=O)CCCNC(=O)c1ccccc1 (centres undefined) 1.26%
COC(=O)c1ccc(C(NC(=O)OCc2ccccc2)/C(=C/[C@@H](C)C(=O)NCc2ccc(OC)c(O)c2)c2cccnc2)cc1 (some centres undefined) -4.39%
COC(=O)N1[C@H](Cc2ccccc2)C=C[C@]1(C)C(=O)NCc1ccccn1 -10.7%
COC(=O)c1ccc(C(NC(=O)OCc2ccccc2)/C(=C/[C@@H](C)C(=O)NCc2ccc(C)o2)c2cccnc2)cc1 (some centres undefined) 2.45%
CCCCNC(=O)C(c1ccc(OCC(=O)OC)c(C(=O)OC)c1)N(Cc1ccccn1)C(=O)CCCCCN1C(=O)NC(c2ccc(-c3ccccc3)cc2)C(C(=O)OCc2ccccc2)=C1C (centres undefined) -13.4%
COC(=O)c1ccc(C(NC(=O)OCc2ccccc2)/C(=C/[C@@H](C)C(=O)NCCc2c[nH]c3ccccc23)c2cccnc2)cc1 (some centres undefined) -10%
CCCCCCN(C(=O)CCCCCN1C(=O)NC(c2ccc(C3CCCCC3)cc2)C(C(=O)OCc2ccccc2)=C1C)C(C(=O)NCCCC)c1ccc(OCC(=O)OC)c(C(=O)OC)c1 (centres undefined) -8.73%
Cc1nn(-c2ccccc2)nc1CNC(=O)C(C)Cc1ccccc1 (centres undefined) -3.14%
CC(=O)N1C2(C=CC1(C)C(=O)NCc1ccccn1)CCCCC2 (centres undefined) -2.89%
COC(=O)c1ccc(C(NC(=O)OCc2ccccc2)/C(I)=C/[C@@H](C)C(=O)Nc2ccccc2)cc1 (some centres undefined) 7.38%
COC(=O)c1ccc(C(NC(=O)OCc2ccccc2)/C(F)=C/[C@@H](C)C(=O)N[C@@H](CO)Cc2ccccc2)cc1 (some centres undefined) 0.136%
CCCCCCN(C(=O)CCCCCN1C(=O)NC(c2ccccc2-c2ccccc2)C(C(=O)OCc2ccccc2)=C1C)C(C(=O)NCCCC)c1ccc(OCC(=O)OC)c(C(=O)OC)c1 (centres undefined) -15.7%
CCCCCCN(C(=O)CCCCCN1C(=O)NC(c2cccc([N+](=O)[O-])c2)C(C(=O)OCc2ccccc2)=C1C)C(C(=O)NCCCC)c1ccc(OCC(=O)OC)c(C(=O)OC)c1 (centres undefined) -11.4%
COC(=O)c1ccc(C(NC(=O)OCc2ccccc2)/C(=C/[C@@H](C)C(=O)Nc2ccccc2)c2cccnc2)cc1 (some centres undefined) -4.18%
COC(=O)c1ccc(C(NC(=O)OCc2ccccc2)/C(C)=C/[C@@H](C)C(=O)Nc2ccc(OC)cc2)cc1 (some centres undefined) -0.726%
CCCCCCN(C(=O)CCCCCN1C(=O)NC(c2ccc([N+](=O)[O-])cc2)C(C(=O)OCc2ccccc2)=C1C)C(C(=O)NCCCC)c1ccc(OCC(=O)OC)c(C(=O)OC)c1 (centres undefined) -8.29%
COC(=O)c1ccc(C(NC(=O)OCc2ccccc2)/C(F)=C/[C@@H](C)C(=O)NCCc2c[nH]c3ccc(OC)cc23)cc1 (some centres undefined) -9.86%
